Laboratory results: PubChem BioAssay (NCATS)
“And” between values parts separate entries of the source, which are not always exact repeats. Equal values may be shown once. Records with an inconclusive call do not appear. The source made the active and inactive calls. Unless noted, calls come from the whole dose curve; as a rule, active = well fitted curve in either direction with a large enough effect (not every such curve was filed as active); inconclusive = small, poorly fitted or top-dose-only effect, or another doubt; inactive = flat fitted curve, though single readings scatter.

Experiments:
[1] = target: Lysosomal acid glucosylceramidase (Homo sapiens) (UniProt P04062); experiment: Glucocerebrosidase-p2 (AID 348; in the data active = potency below about 10 µM; note: potency is the fitted concentration of half-maximal effect); settings: purified GBA, blue fluorogenic substrate, 40 min
Chain of Lysosomal acid glucosylceramidase (Homo sapiens) (P04062 whole entry, looked up): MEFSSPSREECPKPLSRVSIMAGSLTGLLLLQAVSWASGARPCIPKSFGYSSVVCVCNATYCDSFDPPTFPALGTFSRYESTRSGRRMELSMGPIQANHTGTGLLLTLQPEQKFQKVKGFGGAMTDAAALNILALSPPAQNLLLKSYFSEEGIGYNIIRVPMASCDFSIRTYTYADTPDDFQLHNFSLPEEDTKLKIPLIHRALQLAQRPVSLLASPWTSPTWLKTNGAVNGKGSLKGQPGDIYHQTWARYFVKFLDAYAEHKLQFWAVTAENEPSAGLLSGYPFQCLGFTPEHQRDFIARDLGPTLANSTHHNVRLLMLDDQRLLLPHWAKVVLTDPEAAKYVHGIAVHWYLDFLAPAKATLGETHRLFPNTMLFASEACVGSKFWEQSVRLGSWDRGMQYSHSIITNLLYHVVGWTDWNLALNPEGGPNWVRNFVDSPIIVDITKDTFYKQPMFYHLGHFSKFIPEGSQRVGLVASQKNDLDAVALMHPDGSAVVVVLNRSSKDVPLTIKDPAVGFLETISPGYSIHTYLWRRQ
In short: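 Compounds titrated from 0.6 nM upwards against 0.2 nM enzyme in pH 5.9 citric acid/KH2PO4, taurocholate, tween-20; blue fluorogenic substrate 80 uM, 40 min room temperature, stopped and read Ex 365/Em 440 for AC50.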

[2] = AP1 Signaling Pathway (AID 357); settings: ME-180 AP-1-bla reporter, EGF-induced, beta-lactamase ratio, 5 h; at 7.69 µM (top of the series) unless noted;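 note: ME-180 reporter cells stimulated with EGF at its EC50 level; % is set by controls: 0 for no effect and ±100 for the full control effect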
In short: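 In this screen, ME-180 cells in Opti-MEM with 0.5% dialyzed FBS received EC50 EGF and compound titrations for 5 h. AP-1 reporter beta-lactamase was detected via CCF4 ratio, giving AC50 for positive and negative modulators.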

[3] = NFAT Signaling Pathway (AID 444); settings: Jurkat NFAT-bla M1, carbachol, beta-lactamase ratio, 5 h; at 7.69 µM (top of the series) unless noted;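 note: carbachol stimulus at about its EC50 of 1 µM final; % is set by controls: 0 for no effect and ±100 for the full control effect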
In short: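 Jurkat cells carrying an NFAT-driven β-lactamase reporter and co-transfected muscarinic M1 receptor were treated with compound plus carbachol (1 uM final, an EC50 level) for 5 h at 37 °C. CCF4 loading followed for 1 h at RT; 460/530 nm ratio gave %activity.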

[4] = Stat Signaling Pathway (AID 446); settings: ME-180 SIE beta-lactamase reporter, IL-6 stimulated, 5 h; at 7.69 µM (top of the series) unless noted;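 note: ME-180 cervical cancer cells given 40 pM IL-6 alongside compound; SIE-controlled beta-lactamase reporter measured as 460/530 nm FRET emission ratio; % is set by controls: 0 for no effect and ±100 for the full control effect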
In short: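 Screening format detects activators and inhibitors alike: ME-180 SIE-bla cells stimulated at 40 pM IL-6 for 5 hrs with compound, then dual-emission beta-lactamase read at 405 nm excitation.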

[5] = target: Glucocorticoid receptor (Homo sapiens) (UniProt P04150); experiment: GR-GFP Redistribution (AID 450;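 active = compounds whose dose series gives a full or clear partial fitted curve of increased nuclear translocation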; note: potency is the fitted concentration of half-maximal effect); settings: U2OS GR-GFP nuclear translocation, laser cytometry, 2 h
Chain of Glucocorticoid receptor (Homo sapiens) (P04150 whole entry, looked up, the tested form may be a part): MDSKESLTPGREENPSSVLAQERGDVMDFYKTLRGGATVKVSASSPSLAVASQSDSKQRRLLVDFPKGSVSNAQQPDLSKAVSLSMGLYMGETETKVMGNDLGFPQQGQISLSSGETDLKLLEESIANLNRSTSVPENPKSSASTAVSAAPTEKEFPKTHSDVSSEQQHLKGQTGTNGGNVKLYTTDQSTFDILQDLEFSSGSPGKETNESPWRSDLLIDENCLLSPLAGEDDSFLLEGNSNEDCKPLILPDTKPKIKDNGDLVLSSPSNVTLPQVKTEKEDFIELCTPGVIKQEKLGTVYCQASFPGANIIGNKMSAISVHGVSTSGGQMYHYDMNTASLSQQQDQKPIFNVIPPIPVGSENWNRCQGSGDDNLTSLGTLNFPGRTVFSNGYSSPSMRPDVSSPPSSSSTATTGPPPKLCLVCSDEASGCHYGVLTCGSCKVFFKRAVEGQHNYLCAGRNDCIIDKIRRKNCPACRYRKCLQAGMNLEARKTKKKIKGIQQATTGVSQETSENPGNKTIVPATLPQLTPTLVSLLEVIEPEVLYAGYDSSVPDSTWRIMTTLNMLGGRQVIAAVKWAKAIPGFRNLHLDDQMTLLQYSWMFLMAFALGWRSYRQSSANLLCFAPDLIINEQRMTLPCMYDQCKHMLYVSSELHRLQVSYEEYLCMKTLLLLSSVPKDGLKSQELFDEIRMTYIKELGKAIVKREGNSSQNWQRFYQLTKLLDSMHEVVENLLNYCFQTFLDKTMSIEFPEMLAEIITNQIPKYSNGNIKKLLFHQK

[6] = target: Glucocorticoid receptor (Homo sapiens) (UniProt P04150); experiment: GR-EFC Redistribution (AID 451; calls by dose curve; note: potency is the fitted concentration of half-maximal effect); settings: CHO-K1 GR-EFC translocation, beta-gal luminescence, 2 h
In short: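 CHO-K1 cells stably expressing nuclear-localized β-gal enzyme acceptor and GR fused C-terminally to the enzyme donor fragment; ligand-driven nuclear translocation restores β-gal by complementation. Compounds titrated up to 46 uM final, 2 h at 37 °C; luminescence read.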

[7] = target: Mitogen-activated protein kinase 10 (Mus musculus) (UniProt Q61831); experiment: JNK3 AlphaScreen Assay (AID 530); settings: JNK3 lysate, c-Jun phosphorylation; series mostly up to 11.4 µM;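 note: kinase came from lysate of stimulated human HepG2 cells; signal reports phosphorylation of biotinylated GST-cJun 1-79 at Ser73 with 10 µM ATP; % is set by controls: 0 for no effect and ±100 for the full control effect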
In short: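 Inhibitors reduce antibody binding to phosphorylated biotin-cJun, lowering AlphaScreen luminescence. Lysates from HepG2 cells pre-activated by IL-1beta plus TNF-alpha supplied JNK3; compounds were titrated.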

[8] = target: 3',5'-cyclic-AMP phosphodiesterase 4B (Homo sapiens) (UniProt Q07343); experiment: qHTS Assay for Inhibitors of PDE-IV (AID 607; active = well fitted activation curve with a large enough effect in the main read-out, with a control signal flat, not every such curve was filed as active; note: % of control where 0% means no effect); settings: HEK293 ACTOne CNG channel cells, membrane potential fluorescence; series mostly up to 22.9 µM
Chain of 3',5'-cyclic-AMP phosphodiesterase 4B (Homo sapiens) (Q07343 whole entry, looked up): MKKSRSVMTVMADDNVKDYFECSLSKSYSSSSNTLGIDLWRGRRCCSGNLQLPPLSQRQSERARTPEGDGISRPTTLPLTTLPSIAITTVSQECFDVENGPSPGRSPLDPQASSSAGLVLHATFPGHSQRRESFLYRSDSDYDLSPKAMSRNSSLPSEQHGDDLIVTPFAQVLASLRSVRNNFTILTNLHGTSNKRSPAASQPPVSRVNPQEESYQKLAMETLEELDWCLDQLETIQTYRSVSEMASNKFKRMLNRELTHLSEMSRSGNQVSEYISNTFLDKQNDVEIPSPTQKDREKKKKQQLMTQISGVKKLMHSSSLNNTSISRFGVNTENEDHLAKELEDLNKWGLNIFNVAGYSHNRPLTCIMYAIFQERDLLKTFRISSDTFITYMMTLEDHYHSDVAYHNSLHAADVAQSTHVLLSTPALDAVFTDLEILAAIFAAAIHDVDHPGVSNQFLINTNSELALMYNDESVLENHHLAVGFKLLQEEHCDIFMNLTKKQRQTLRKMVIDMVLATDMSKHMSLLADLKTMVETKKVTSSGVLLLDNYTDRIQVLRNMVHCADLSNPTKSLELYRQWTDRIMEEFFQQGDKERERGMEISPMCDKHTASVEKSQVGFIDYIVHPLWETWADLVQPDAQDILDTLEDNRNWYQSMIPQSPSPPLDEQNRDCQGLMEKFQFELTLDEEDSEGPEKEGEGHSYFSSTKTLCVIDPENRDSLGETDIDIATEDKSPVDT
In short: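 The readout is membrane depolarisation from a cAMP-sensing CNG channel, detected with a potential dye at ex 535/em 590. Cells were HEK293-derived (endogenous PDE-IV) at 1000 cells/well, titrated up to 22.9 uM final.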

NC(N)=NCCCC(=O)O
inactive: Potency [1] > 11.4 µM | activity change, negative = inhibition [2] -2.56% | activity change, negative = inhibition [3] 13.2% | activity, negative = inhibition [4] 4.79% | Potency [5] > 46 µM | Potency [6] > 9.22 µM | Potency [7] | Potency [8]

O=C1c2ccccc2C(=O)c2c(Nc3ccc4c5c(cccc35)C(=O)c3ccccc3-4)cccc21
inactive: Potency [1] > 11.4 µM | activity change, negative = inhibition [2] -3.08% | activity change, negative = inhibition [3] 6.45% | activity, negative = inhibition [4] 0.0671% | Potency [5] > 46 µM | Potency [6] > 9.22 µM | Potency [7] | Potency [8]

COc1ccc(Br)c2c1C[C@H](C(=O)O)CC2
inactive: Potency [1] > 11.4 µM | activity change, negative = inhibition [2] 12.4% | activity change, negative = inhibition [3] 2.11% | activity, negative = inhibition [4] -1.98% | Potency [5] > 46 µM | Potency [6] > 9.22 µM | Potency [7] | Potency [8]

COc1ccc2c(c1)CCc1c(-c3noc4c3CCc3cc(OC)ccc3-4)noc1-2
inactive: Potency [1] > 11.4 µM | activity change, negative = inhibition [2] -10.7% | activity change, negative = inhibition [3] -3.27% | activity, negative = inhibition [4] 2.75% | Potency [5] > 46 µM | Potency [6] > 9.22 µM | Potency [7] | Potency [8]

NC1=N[C@H](c2ccc(Cl)cc2)N(c2ccc(S(N)(=O)=O)cc2)C(N)=N1
inactive: Potency [1] > 11.4 µM | activity change, negative = inhibition [2] -2.15% | activity change, negative = inhibition [3] -10.1% | activity, negative = inhibition [4] -0.371% | Potency [5] > 46 µM | Potency [6] > 9.22 µM | Potency [7] | Potency [8]

O=C(O)CSc1ccc([N+](=O)[O-])cc1[N+](=O)[O-]
inactive: Potency [1] > 11.4 µM | activity change, negative = inhibition [2] 10.9% | activity change, negative = inhibition [3] -3.03% | activity, negative = inhibition [4] 9.83% | Potency [5] > 46 µM | Potency [6] > 9.22 µM | Potency [7] | Potency [8]

O=C(O)[C@H]1CCc2ccc3ccccc3c2[C@H]1c1cccc2ccccc12
inactive: Potency [1] > 11.4 µM | activity change, negative = inhibition [2] -12.8% | activity change, negative = inhibition [3] -25.8% | activity, negative = inhibition [4] -8.82% | Potency [5] > 46 µM | Potency [6] > 9.22 µM | Potency [7] | Potency [8]

CN1[C@@H](c2ccccc2)CC(=NO)C[C@H]1c1ccccc1
inactive: Potency [1] > 11.4 µM | activity change, negative = inhibition [2] 0.163% | activity change, negative = inhibition [3] -20.1% | activity, negative = inhibition [4] 5.8% | Potency [5] > 46 µM | Potency [6] > 9.22 µM | Potency [7] | Potency [8]

CC(C)(CCC(C)(C)c1ccccc1)c1ccccc1
inactive: Potency [1] > 11.4 µM | activity change, negative = inhibition [2] -0.999% | activity change, negative = inhibition [3] 5.11% | activity, negative = inhibition [4] -2.84% | Potency [5] > 46 µM | Potency [6] > 9.22 µM | Potency [7] | Potency [8]

Cc1cc2cc3c(=O)[nH]c(=O)[nH]c3nc2cc1C
inactive: Potency [1] > 11.4 µM | activity change, negative = inhibition [2] -6.37% | activity change, negative = inhibition [3] 11.7% | activity, negative = inhibition [4] -6.9% | Potency [5] > 46 µM | Potency [6] > 9.22 µM | Potency [7] | Potency [8]

CN(C)Cc1cc(C(C)(C)C)cc(CNC2CCCCC2)c1O
inactive: Potency [1] > 11.4 µM | activity change, negative = inhibition [2] -6.47% | activity change, negative = inhibition [3] -20.6% | activity, negative = inhibition [4] 7.16% | Potency [5] > 46 µM | Potency [6] > 9.22 µM | Potency [7] | Potency [8]

O=C(O)CCSCc1ccc(I)cc1
inactive: Potency [1] > 11.4 µM | activity change, negative = inhibition [2] 2.76% | activity change, negative = inhibition [3] 1.51% | activity, negative = inhibition [4] 4.16% | Potency [5] > 46 µM | Potency [6] > 9.22 µM | Potency [7] | Potency [8]

NCCOc1ccccn1
inactive: Potency [1] > 11.4 µM | activity change, negative = inhibition [2] 10% | activity change, negative = inhibition [3] 1.74% | activity, negative = inhibition [4] -2.14% | Potency [5] > 46 µM | Potency [6] > 9.22 µM | Potency [7] | Potency [8]

COc1ccc(Cc2ccc3[nH]c(=O)cc(C)c3c2)cc1S(=O)(=O)O
inactive: Potency [1] > 11.4 µM | activity change, negative = inhibition [2] 7.37% | activity change, negative = inhibition [3] 8.36% | activity, negative = inhibition [4] 5.41% | Potency [5] > 46 µM | Potency [6] > 9.22 µM | Potency [7] | Potency [8]

O=C(O)Cc1cccc2c(=O)cc(-c3ccccc3)oc12
inactive: Potency [1] > 11.4 µM | activity change, negative = inhibition [2] -1.49% | activity change, negative = inhibition [3] -5.58% | activity, negative = inhibition [4] -3.42% | Potency [5] > 46 µM | Potency [6] > 9.22 µM | Potency [7] | Potency [8]

C#CCOC(=O)[C@H](N)CC(N)=O
inactive: Potency [1] > 11.4 µM | activity change, negative = inhibition [2] 0.665% | activity change, negative = inhibition [3] 13.9% | activity, negative = inhibition [4] -0.998% | Potency [5] > 46 µM | Potency [6] > 9.22 µM | Potency [7] | Potency [8]

COc1cccc(CSCC(=O)O)c1
inactive: Potency [1] > 11.4 µM | activity change, negative = inhibition [2] -5.92% | activity change, negative = inhibition [3] 6.63% | activity, negative = inhibition [4] 6.95% | Potency [5] > 46 µM | Potency [6] > 9.22 µM | Potency [7] | Potency [8]

CCC(=O)[C@@H](c1ccccc1)c1ccccn1
inactive: Potency [1] > 11.4 µM | activity change, negative = inhibition [2] 10.3% | activity change, negative = inhibition [3] -5.51% | activity, negative = inhibition [4] 0.735% | Potency [5] > 46 µM | Potency [6] > 9.22 µM | Potency [7] | Potency [8]

O=C(O)c1nnsc1-c1ccc(-c2snnc2C(=O)O)cc1
inactive: Potency [1] > 11.4 µM | activity change, negative = inhibition [2] -0.0507% | activity change, negative = inhibition [3] 18.7% | activity, negative = inhibition [4] -0.666% | Potency [5] > 46 µM | Potency [6] > 9.22 µM | Potency [7] | Potency [8]

COc1ccc2c(c1)[n+]([O-])c(/C(C)=N/NC(N)=S)c(C)[n+]2[O-]
inactive: Potency [1] > 11.4 µM | activity change, negative = inhibition [2] -7.76% | activity change, negative = inhibition [3] 5.82% | activity, negative = inhibition [4] 0.294% | Potency [5] > 46 µM | Potency [6] > 9.22 µM | Potency [7] | Potency [8]

O=C(CSC1=NCCN1)c1ccccc1
inactive: Potency [1] > 11.4 µM | activity change, negative = inhibition [2] -0.79% | activity change, negative = inhibition [3] -8.06% | activity, negative = inhibition [4] -8.19% | Potency [5] > 46 µM | Potency [6] > 9.22 µM | Potency [7] | Potency [8]

O=c1oc2ccccc2c(O)c1/C=N/c1nc(-c2ccc(O)c(O)c2)cs1
inactive: Potency [1] > 11.4 µM | activity change, negative = inhibition [2] -3.14% | activity change, negative = inhibition [3] 27.7% | activity, negative = inhibition [4] -11.7% | Potency [5] > 46 µM | Potency [6] > 9.22 µM | Potency [7] | Potency [8]

O=c1c2ccccc2c2ccccc2c(=O)n1-c1cc2c3ccccc3ccc2c2ccccc12
inactive: Potency [1] > 11.4 µM | activity change, negative = inhibition [2] 13.5% | activity change, negative = inhibition [3] 2.31% | activity, negative = inhibition [4] -7.32% | Potency [5] > 46 µM | Potency [6] > 9.22 µM | Potency [7] | Potency [8]

N=C(N)SCCc1ccccn1
inactive: Potency [1] > 11.4 µM | activity change, negative = inhibition [2] -8.38% and 0.949% | activity change, negative = inhibition [3] 3.85% and 12.3% | activity, negative = inhibition [4] -5.15% and -3.19% | Potency [5] > 46 µM | Potency [6] > 9.22 µM | Potency [7] | Potency [8]

COc1ccc(Oc2ncc3nc(-c4ccc(Cl)cc4)c(=O)n(CCC#N)c3n2)cc1
inactive: Potency [1] > 11.4 µM | activity change, negative = inhibition [2] -25.6% | activity change, negative = inhibition [3] 0.455% | activity, negative = inhibition [4] -7.87% | Potency [5] > 46 µM | Potency [6] > 46 µM | Potency [7] | Potency [8]

O=C(O)CCCCn1cnc2c(=S)nc[nH]c21
inactive: Potency [1] > 11.4 µM | activity change, negative = inhibition [2] 8.11% | activity change, negative = inhibition [3] 5.86% | activity, negative = inhibition [4] 6.11% | Potency [5] > 46 µM | Potency [6] > 9.22 µM | Potency [7] | Potency [8]
